Assay results reported in PubChem BioAssay AID1851 (National Center for Advancing Translational Sciences (NCATS), 2009).
“And” between values parts separate entries of the source, which are not always exact repeats. Equal values may be shown once. In all, about 16,000 compounds went through this assay and about 2,600 (16%) were called active. Inconclusive results (about 20%) are left out. Calls follow the shape of the dose curve; as a rule, active = well fitted curve in the direction sought with a large enough effect; inconclusive = small, poorly fitted or top-dose-only effect, or effect the other way; inactive = no such curve, though single readings can be large or run the other way. The list is a sample of the results.

biological target: Cytochrome P450 2D6 (Homo sapiens) (UniProt P10635); test: Cytochrome panel assay with activity outcomes; conditions: recombinant CYP, pro-luciferin dealkylation, luminescence, p450-cyp2d6; series mostly up to 57.1 µM; activity, negative = inhibition: at the top concentration
Sequence (P10635 whole entry, looked up): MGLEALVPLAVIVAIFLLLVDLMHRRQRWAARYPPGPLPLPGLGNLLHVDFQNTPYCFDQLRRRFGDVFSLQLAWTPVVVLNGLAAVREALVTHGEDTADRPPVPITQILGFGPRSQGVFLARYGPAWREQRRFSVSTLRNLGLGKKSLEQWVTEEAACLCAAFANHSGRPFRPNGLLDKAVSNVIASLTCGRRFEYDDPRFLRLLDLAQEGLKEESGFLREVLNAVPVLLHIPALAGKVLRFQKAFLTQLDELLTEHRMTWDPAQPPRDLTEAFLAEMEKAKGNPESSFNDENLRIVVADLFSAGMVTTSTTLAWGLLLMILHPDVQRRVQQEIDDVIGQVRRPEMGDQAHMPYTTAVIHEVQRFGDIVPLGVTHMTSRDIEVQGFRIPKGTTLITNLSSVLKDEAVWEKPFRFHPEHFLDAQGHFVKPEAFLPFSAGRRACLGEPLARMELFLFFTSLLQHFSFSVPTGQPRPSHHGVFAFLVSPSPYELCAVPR
% is scaled to controls: 0 for no effect and ±100 for the full control effect.

Structure (SMILES) | activity, negative = inhibition | AC50
C=CCSc1ncccc1C(=O)NCc1ccc(C)cc1 | -19.5% (inactive) | –
Cc1ccc2[nH]c(-c3ccccc3)c(CN(C)C)c(=O)c2c1 | – | 0.0316 µM (active)
O=C(O)CC[C@@H](C(=O)O)N1C(=O)c2ccccc2C1=O | 6.68% (inactive) | –
Cn1cccc1C(=O)N1CCC2(CCN(C(=O)Nc3ccccc3)CC2)CC1 | 4.24% (inactive) | –
O=C(OC1CCN(c2ncc(C(F)(F)F)cc2Cl)CC1)c1ccccc1 | -21.2% (inactive) | –
Cc1cc(NC(=O)c2ccc(S(=O)(=O)N(C)C)cc2)n(-c2ccccn2)n1 | 6.95% (inactive) | –
Cc1cc(C)n(C(=O)c2cc3ccccc3c(=O)o2)n1 | 4.28% (inactive) | –
C#C[C@@]1(O)CC[C@@H]2[C@@H]3CCC4=CC(=O)CC[C@@H]4[C@H]3CC[C@]21CC | -0.799% [at 25.6 µM] (inactive) | –
COc1ccc2c(c1)c(=O)oc1c(C)c(OCC(=O)N3CCc4ccccc4C3)ccc12 | -30.9% (inactive) | –
COc1ccccc1CNc1ncnc2ccc(-c3ccc4c(c3)OCO4)cc12 | – | 0.794 µM (active)
CN(C)CCN1C(=O)C(O)=C(C(=O)c2cc3ccccc3o2)C1c1cccc(Br)c1 (stereo not given) | -8.66% (inactive) | –
Cc1n[nH]c(=O)nc1NCc1ccccc1Cl | -22.5% (inactive) | –
CNc1ncnc2c1ncn2[C@H]1C[C@H](OP(=O)(O)O)[C@H](COP(=O)(O)O)O1 | – | 5.01 µM (active)
C[C@@H](C(=O)Nc1ccc2ccccc2c1)[C@@H]1C[C@@]1(C)[C@@H](NC(=O)Oc1ccc(F)cc1)c1ccccc1 | 3.54% (inactive) | –
O=C(Oc1cccc(Br)c1)c1cccnc1 | 6.26% (inactive) | –
CCN(CC)S(=O)(=O)N1CCC(C(=O)NC2CCCC2)CC1 | -1.15% (inactive) | –
CC(=O)Nc1nnc(SCc2ccc(F)cc2)s1 | -0.935% (inactive) | –
CCOCCCNC(=O)C1CCN(S(=O)(=O)N2CC(C)CC(C)C2)CC1 (stereo not given) | -0.643% (inactive) | –
CN(Cc1ccco1)c1cc(-c2ccccc2Cl)ncn1 | -15.6% (inactive) | –
COc1ccc2c(c1)N(CC[C@H]1CCCCN1C)c1ccccc1S2 | – | 0.0501 µM (active)
CO/N=C\[C@@H](NS(=O)(=O)c1ccc(C)cc1)[C@H](C)/C=C\CC(=O)OC | -13.5% [at 11.4 µM] (inactive) | –
CC(C)(C)OC(=O)NCCc1nnc(SCC(=O)Nc2cccc(Cl)c2)o1 | -19.6% (inactive) | –
CCNc1ncc2nc(-c3ccc(OC)cc3)c(=O)n(Cc3cccc(OC)c3)c2n1 | -8.05% (inactive) | –
CN(C)CCCN1c2ccccc2Sc2ccc(C(F)(F)F)cc21 | – | 794 nM (active) and 398 nM (active)
[N-]=[N+]=NC[C@@H]1O[C@@H](n2cnc3c(N)ncnc32)[C@@H]2O[C@@H]21 | 3.12% [at 11.4 µM] (inactive) | –
CCNC(=O)c1c(NC(C)=O)sc2c1CCCC2 | 4.74% (inactive) | –
NS(=O)(=O)c1cc(Cl)c(Cl)c(S(N)(=O)=O)c1 | -1.87% [at 25.6 µM] (inactive) | –

Structure (SMILES) | activity, negative = inhibition | AC50
COc1ccc(-c2noc(C3CCCN(C(=O)c4ccccc4OC)C3)n2)cc1OC (stereo not given) | -13.3% (inactive) | –
CC(/C=N\NC(=O)Cn1c(C)nc2ccccc21)=C\c1ccccc1 | 2.75% (inactive) | –
CCC(=O)Nc1ccc(/C(C)=N\NS(=O)(=O)c2ccc(C)cc2)cc1 | -26.9% (inactive) | –
CCSc1nc2c(c(=O)[nH]1)C(c1ccncc1)C(C(=O)OC(C)C)=C(C)N2 (stereo not given) | -20.1% (inactive) | –
O=C(c1csnn1)N1CCC2(CC1)CN(c1ccccn1)C2 | – | 12.6 µM (active)
COc1cccc(-c2cncnc2NCCN2CCOCC2)c1 | – | 10 µM (active)
CCCCC(=O)N/N=C(\C)CC(=O)Nc1cc(Cl)ccc1OC | -15.1% (inactive) | –
O=C(Nc1cccc(-c2cn3cccnc3n2)c1)c1ccco1 | -3.97% (inactive) | –
CCn1c(SCC(=O)N/N=C/C=C\c2ccccc2[N+](=O)[O-])nnc1-c1ccccc1 | -25.4% (inactive) | –
CC(C)=NO[C@@H](C)c1cn([C@H](CO)Cc2ccccc2)nn1 | 6.42% [at 11.4 µM] (inactive) and -9.14% [at 11.4 µM] (inactive) | –
Cc1ccn2c(NC(=O)c3ccccc3)c(-c3cccs3)nc2c1 | -21.6% (inactive) | –
CCC(=S)/C=C1\Sc2ccc3ccccc3c2N1CCCS(=O)(=O)O | 17.6% (inactive) | –
COc1ccccc1C1/C(=C(/O)c2ccccc2)C(=O)C(=O)N1CCO (stereo not given) | 10.7% (inactive) | –
COc1ccccc1-c1cc(-n2ccnc2)ncn1 | – | 12.6 µM (active)
CS(=O)(=O)N1CCC2(CC1)CN(c1ccccc1)C2 | – | 1.26 µM (active)
CC(C)=CCC/C(C)=C/CO/N=C1/C[C@@H](O)[C@@H](O)[C@@H]2[C@@H]3C(=O)N(Cc4ccc5c(c4)OCO5)C(=O)[C@H]3CC[C@@H]12 | -7.94% [at 11.4 µM] (inactive) | –
CCC(C)NC(=O)c1ccccc1NC(=O)Nc1ccccc1 (stereo not given) | 3.52% (inactive) | –
C/C(Cl)=C\Cn1c(N2CCCC2)nc2c1c(=O)[nH]c(=O)n2C | -1.19% (inactive) | –
O=S(=O)(c1ccccc1)N1CCC2(CCN(Cc3ccccc3)CC2)CC1 | -2.12% (inactive) | –
Cc1noc(N)c1C(=O)Nc1ccc(F)cc1 | -8.7% (inactive) | –
CCOc1ccccc1CNCCN1CCOCC1 | – | 12.6 µM (active)
O=C1[C@@H]2[C@H]3[C@H](O)[C@H](O)C/C(=N/OCc4ccccc4)[C@H]3CC[C@H]2C(=O)N1c1ccc(F)cc1F | -7.87% [at 11.4 µM] (inactive) | –
CC(C)(C)C(=O)N1CCc2cc(-c3csc(N)n3)ccc21 | -5.95% (inactive) | –
CO[C@H]1OC[C@@]2(C)[C@@H]3C4=C(CN2C(=O)OC(C)(C)C)[C@H](C)[C@H](CO)[C@H](CO)[C@H]4CC[C@H]13 | -0.655% (inactive) | –
CC1=C/C(=C(/c2ccc(O)c(C)c2)c2ccccc2C(=O)O)C=CC1=O | – | 1.58 µM (active)
FC(F)(F)c1cc(CN2CC3(CCNCC3)C2)cc(C(F)(F)F)c1 | -16.5% (inactive) | –
O=C(O)C1CCCN1C(=O)OCc1ccccc1 (stereo not given) | -3.43% (inactive) | –

Structure (SMILES) | activity, negative = inhibition | AC50
COCCn1c(=O)c(-c2cccs2)nc2cncnc21 | -11.4% (inactive) | –
O=C(c1cnccn1)N1CCC2(CC1)CN(c1ccccn1)C2 | -17.3% (inactive) | –
CCOc1ccc(N=C2NC(=O)C(CC(=O)O)S2)cc1 (stereo not given) | -2.86% (inactive) | –
CC(=O)Nc1sc2c(c1CN1CCN(C)CC1)CCCC2 | – | 12.6 µM (active)
COc1cccc(C(=O)Nc2ccc(-c3nnc(-c4ccco4)o3)cc2)c1 | 3.61% (inactive) | –
CCC(C)OC(=O)C1=C(C)NC(=O)CC1c1ccccc1OC (stereo not given) | -6.88% (inactive) | –
CCNc1ncc2nc(-c3cc(F)cc(F)c3)c(=O)n(CCc3ccccc3)c2n1 | – | 15.8 µM (active)
O=C(NNS(=O)(=O)c1cc(Cl)cc(Cl)c1)c1sccc1-n1cccc1 | -28.4% (inactive) | –
COc1cc(OC)c2cc(-c3ccncc3)cnc2c1 | -3.08% (inactive) | –
Cn1c(-c2ccc(Br)cc2)cnc1NCc1cccnc1 | – | 0.501 µM (active)
Cc1ccc(C(=O)c2cn(-c3ccc(F)c(Cl)c3)nn2)cc1 | 6.95% (inactive) | –
COCCn1c(=O)c(-c2cccc(C#N)c2)nc2cnc(N3CCNCC3)nc21 | -6.32% (inactive) | –
Clc1ccc2c(c1)C=Nc1c(NCc3ccccc3)ncnc1O2 | -0.537% (inactive) | –
O=C(NNc1cccc(Cl)n1)Nc1ccccc1Cl | -31.9% (inactive) | –
NC(=O)C1(N2CCCCC2)CCN(C(=S)Nc2ccc(Cl)cc2)CC1 | 18.5% (inactive) | –
CCCN(CCC)CCCNS(=O)(=O)c1cc(Br)cc2c1N(C(C)=O)CC2 | -20.5% (inactive) | –
CC(C)COP(=O)(c1ccc(N(C)C)cc1)C(O)c1ccccc1F (stereo not given) | 3.33% (inactive) | –
COc1cc(/C=N/NC(=O)c2ccncc2)ccc1OC(=O)c1ccc([N+](=O)[O-])cc1 | -15.9% (inactive) | –
Cn1ncc([N+](=O)[O-])c1C(=O)N1CCOCC1 | 15.1% (inactive) | –
Cc1cc([N+](=O)[O-])ccc1NCc1ccccc1 | – | 15.8 µM (active)
FC(F)(F)c1ccccc1-c1nccc(N2CCNCC2)n1 | -1.66% (inactive) | –
O=C(C1CCN(S(=O)(=O)c2cccc3cccnc23)CC1)N1CCN(c2ccccn2)CC1 | -15.2% (inactive) | –
COc1ccccc1CCn1c(=O)c(-c2ccc(Cl)cc2)nc2cncnc21 | -8.73% (inactive) | –
CS(=O)(=O)Nc1ccc(S(=O)(=O)N2CCOCC2)cc1 | 4.02% (inactive) | –
Cc1ccccc1Oc1ncnc2sccc12 | 17.8% (inactive) | –
C[C@H](NC(=O)c1ccc(Cl)c(Cl)c1)c1ccc(-c2ccccc2)cc1 | -1.17% [at 11.4 µM] (inactive) | –
CNC(=S)N1N=C(c2ccc(OC)cc2)CC1c1ccc(N(C)C)cc1 (stereo not given) | -18.3% (inactive) | –

Structure (SMILES) | activity, negative = inhibition | AC50
N#Cc1cccc(-c2cc(-n3ccnc3)ncn2)c1 | -20.9% (inactive) | –
O=C(NCc1ccccc1Cl)C1CCN(S(=O)(=O)N2CCC3(CC2)OCCO3)CC1 | -3.92% (inactive) | –
CC(C)CC(=O)N1CCC(O)(CS(=O)(=O)Cc2ccc(Cl)cc2)CC1 | -0.0163% (inactive) | –
Cn1c(=O)c(-c2ccc(F)c(F)c2)nc2cncnc21 | -1.7% (inactive) | –
COC(=O)c1ccccc1NC(=O)c1c(Br)cnn1C | -21.6% (inactive) | –
CCN1CCCC1CNC(=O)CCNC(=O)c1cc(OC)c(OC)c(OC)c1 (stereo not given) | 12.3% (inactive) | –
Cc1ccc(Nc2ccc(-n3ccnc3)nn2)cc1C | – | 2.51 µM (active)
Cc1ccc(OCC(=O)Nc2ccccc2-c2ccccc2)cc1 | -16.6% (inactive) | –
CCCCSCc1nc2nc(Cl)c(Cl)nc2[nH]1 | -12.2% [at 11.4 µM] (inactive) | –
CC(C)C(=O)Nc1cc2c(cc1C(=O)c1ccccc1)OCCO2 | -1.98% (inactive) | –
N[C@@H](CSCc1ccc(I)cc1)C(=O)O | 3.9% [at 11.4 µM] (inactive) | –
CNC[C@@H](SC)c1ccc(O)c(O)c1 | 2.56% [at 11.4 µM] (inactive) | –
Cc1sc(NC(=O)C2CCCCC2C(=O)O)c(C(N)=O)c1C (stereo not given) | -2.17% (inactive) | –
CN(c1ccccc1)c1nc(-n2ccnc2)nc(-n2ccnc2)n1 | – | 11.2 µM (active)
O=c1c2c(nc3c(-c4ccccc4)c[nH]n13)CCC2 | -7.88% (inactive) | –
COc1ccccc1CN1CC[C@@]2(CCCN(S(C)(=O)=O)C2)C1 | – | 0.316 µM (active)
CCC(C)n1nnc2c(=O)oc3ccccc3c21 (stereo not given) | 9.18% (inactive) | –
NCC(=O)Nc1ccc(Cl)cc1C(=O)c1ccc[nH]1 | 3.55% [at 11.4 µM] (inactive) | –
CCCS(=O)(=O)N1CCCC(C(=O)N2CCN(C(=O)OCC)CC2)C1 (stereo not given) | -12.2% (inactive) | –
O=C(CCc1ccccc1)Nc1nncs1 | – | 14.1 µM (active)
Cc1ccc(C2C(C(=O)c3ccco3)=C(O)C(=O)N2c2nnc(C)s2)cc1 (stereo not given) | -4.53% (inactive) | –
Cn1c(=O)n(CCC(=O)O)c2ccccc21 | 4.54% (inactive) | –
Fc1ccc2nc(Nc3nc4c(s3)CCCC4)sc2c1 | -30% (inactive) | –
COC(=O)C/C=C\[C@@H](C)[C@@H](/C=N\O[C@@H](C)CN1CCCc2nc(C)c(C)cc21)NS(=O)(=O)c1ccc(C)cc1 | – | 3.16 µM (active)
